Out of some 220,000 compounds screened, about 650 (0.3%) were called active. No stated cut-off is given here; in the data, active means inhibition above about 40%; inactive means the rest. This excerpt belongs to a sample that is enriched for actives.
Target: Coagulation factor XII (Homo sapiens) (UniProt P00748)
Assay: human FXIIa protease inhibitors, primary screen, biochemical, 1536-well (AID 800);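 further: 0% = enzyme with no compound and 100% = blank without enzyme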
Conditions: purified FXIIa, Boc-QGR-AMC fluorogenic substrate, 2 h; at 5 µM; stronger effect = higher value

Coagulation factor XII (Homo sapiens), sequence (P00748 20-372 limits assumed): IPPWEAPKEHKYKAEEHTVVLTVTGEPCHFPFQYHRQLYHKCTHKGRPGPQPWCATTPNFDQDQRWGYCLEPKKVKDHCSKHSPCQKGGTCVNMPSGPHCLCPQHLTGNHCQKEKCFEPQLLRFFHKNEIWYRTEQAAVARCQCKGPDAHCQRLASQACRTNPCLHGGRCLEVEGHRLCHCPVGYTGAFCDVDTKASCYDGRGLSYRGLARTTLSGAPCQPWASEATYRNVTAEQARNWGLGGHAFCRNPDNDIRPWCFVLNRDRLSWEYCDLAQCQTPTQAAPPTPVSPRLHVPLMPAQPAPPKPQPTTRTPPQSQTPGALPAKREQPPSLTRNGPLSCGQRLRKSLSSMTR
Coagulation factor XII (Homo sapiens), sequence (P00748 373-615 limits assumed): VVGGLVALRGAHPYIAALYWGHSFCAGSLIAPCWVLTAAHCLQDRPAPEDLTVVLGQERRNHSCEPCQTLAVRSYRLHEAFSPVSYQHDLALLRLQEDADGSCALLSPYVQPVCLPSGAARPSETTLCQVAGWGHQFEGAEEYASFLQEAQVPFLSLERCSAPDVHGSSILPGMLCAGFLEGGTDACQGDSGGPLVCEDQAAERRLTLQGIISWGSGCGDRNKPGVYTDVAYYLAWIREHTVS

inhibition, inactive:
Cc1ccc(S(=O)(=O)N2CCN(C(=O)COC(=O)c3c(C)noc3C)CC2)c(C)c1 7.88%, Cc1nc(=O)c(-c2ccccc2)c(C)n1-c1ccc(Br)cc1 7.02%, O=C(Cc1ccccc1)Nc1c(Cl)ccc2nsnc12 2.05%, CC(C)C(=O)N1CCC2(CC1)Oc1ccc(F)cc1C(=O)C21CC(c2ccccc2)=NO1 (centres undefined) 8.49%, O=C(NN1C(=O)C2CCCCC2C1=O)c1ccco1 (centres undefined) 5.14%, CCOC(=O)c1c(NC(=S)NC(=O)c2ccco2)sc2c1CCCC2 23.9%, Nc1nnc(SCC(=O)NC2CCCc3ccccc32)s1 (centres undefined) -2.74%, CCN(CC)C(=O)CC(c1ccc2c(c1)OCO2)c1c(OC)cc(OC)c2c(-c3ccccc3)cc(=O)oc12 (centres undefined) -2.49%, C=C(C)C(=O)Nc1cccc(C2=NOC3(C2)C[C@H](C(N)=O)N(C(=O)C(c2ccccc2)c2ccccc2)C3)c1 (some centres undefined) 0.36%, COc1ccc2c(c1)c1ncn(Cc3ccccn3)c(=O)c1n2C -1.96%, O=C(O)CCn1c(O)c(C=C2N=c3ccccc3=N2)sc1=S 12.8%, Cc1ccc(C2=C/C(=C\c3cccnc3)C(=O)O2)cc1 10.9%, COc1ccc(CNC(=O)C2CC(c3ccc(C(F)(F)F)cc3)=NO2)cc1 (centres undefined) 7.68%, O=c1[nH]nc(SCCS(=O)(=O)c2ccc(F)cc2)n1-c1ccccc1C(F)(F)F 6.99%, C#CCOCCOCCOCCNc1nc(N2CCN(C(=O)[C@H](CCC(=O)O)n3cc(C(N)CO)nn3)CC2)nc(N2CCN(C(=O)[C@H](CCCCN)n3cc(C(N)CC(C)C)nn3)CC2)n1 (some centres undefined) 5.53%, O=C(N/N=C/c1cccc2cccnc12)[C@H]1C[C@@H]1c1ccccc1 8.29%, O=C(Cn1cnc2cc([N+](=O)[O-])ccc2c1=O)NC(=O)NCc1ccccc1 1.31%, CS(=O)(=O)c1ccc2nc(NC(=O)c3ccc(N4CCCC4=O)cc3)sc2c1 1.85%, CCOCCn1c(-c2ccccc2)nc2ccccc21 9.94%, CCN(CC)CCC(c1ccc2c(c1)OCO2)c1c(OC)cc(OC)c2c(-c3ccccc3)cc(=O)oc12 (centres undefined) 8.45%, COC(=O)[C@H](Cc1ccccc1)NC(=O)Nc1ccc(OC)cc1 4.58%, CCN(CC(=O)Nc1ccc(S(=O)(=O)N2CCCC2)cc1)CC(=O)Nc1cccc(OC)c1 3.63%, C=C(C)C(=O)O[C@H]1C/C(C)=C\C(=O)/C=C(\C)[C@H](O)[C@@H]2OC(=O)C(=C)[C@@H]21 8.34%, O=C(CSC(=S)N1CCCCC1)c1c(F)cccc1F 6.72%, C[C@H](NC(=O)c1nc[nH]c1C(=O)N[C@@H](C)C(=O)OC(C)(C)C)C(=O)OC(C)(C)C 12.4%, CCOc1c(Nc2cccc(Cl)c2)c(=O)c1=O 8.16%, O=C(Nc1ccc(F)cc1)c1cc2c(s1)CCCC2 8.77%, Cc1ccc(-n2ncc3c2ncn2nc(-c4ccco4)nc32)c(C)c1 14.2%, S=c1[nH]nc(-c2cc(-c3ccccc3)n[nH]2)n1/N=C/c1c2ccccc2cc2ccccc12 8.1%, CC1=NNC(=O)C1CC(=O)N/N=C/c1ccncc1 (centres undefined) 2.75%, N#Cc1c(NCCO)ccc([N+](=O)[O-])c1NCCO 12.3%, CC(C)(C)CN1C(=O)C(=O)NC[C@H]1Cc1cccc2ccccc12 4.1%, O=C(CN1C(=O)NC2(CCCCCC2)C1=O)NC1CC1 0.9%, CCOC(=O)c1nnn2c1nc(N1CCN(c3ccccc3)CC1)c1ccccc12 5.24%, Cc1cc(NC(=O)c2cccc(N3C(=O)CCC3=O)c2)no1 16.7%, CC(C)c1ccc(NC(=S)NC2CC3C=CC2C3)cc1 (centres undefined) 3.63%, C/C=C(/C)C(=O)O[C@@H]1c2cc3c(c4c2[C@@]2(CO4)C(=O)C(OC)=C(OC)C=C2C[C@@H](C)[C@H]1C)OCO3 12.9%, NC(=O)C1=C[C@@H](c2csc3ccccc23)C[C@@H](OCc2ccc(CO)cc2)O1 5.57%, Cc1ccc(S(=O)(=O)NC(=O)N2CCCN(Cc3ccc(F)cc3)CC2)cc1 3.56%, CCN1CC(CN(C)Cc2nc(-c3ccc(Cl)cc3)no2)CC1=O (centres undefined) 7.51%, CN=C1C=C/C(=N/N=c2\ccn(O)cc2C)C=C1C 12.1%, Cc1cc(C)cc(OCC(=O)O/N=C(\N)Cc2ccc([N+](=O)[O-])cc2)c1 0.85%, Cc1cccc(NC(=O)c2nc[nH]c2C(=O)NCC(=O)OCc2ccccc2)c1 7.76%, Cn1c(S(=O)(=O)O)nc2ccccc21 -0.32%, CCc1ccc(S(=O)(=O)NCC(O)COc2ccc(OC)cc2)cc1 (centres undefined) 6.59%, CCc1ccc2nc(Nc3ncc(C(C)=O)c(C)n3)nc(C)c2c1 6.31%, O=c1c2ccccc2cnn1Cc1n[nH]c(=S)n1-c1ccccc1F 4.28%, CCOC(=O)c1cc(C)nc(S(C)(=O)=O)c1C#N 2.84%, CN(C)C(=O)c1coc2nc3ccccc3nc12 7.55%, O=C(Nc1nnc(Cc2ccc(Cl)cc2)s1)c1ccncc1 2.31%, CCOC(=O)c1c(C)oc(C)c(C(=O)OCC)c1=O 8.51%, O=C(O)C(F)(F)C(NCc1ccccc1)c1ccccc1 (centres undefined) 18.5%, O=[N+]([O-])c1cc([N+](=O)[O-])c2cccnc2c1O 3.18%, CC(C)S(=O)(=O)c1csc(NC(=O)Nc2ccc(Cl)cc2)c1Cl 6.02%, COc1ccccc1C1CCN(C(=S)Nc2ccc(Br)cc2)CC1 3.05%, O=C(Nc1ccc(N2CCN(C(=O)c3ccccc3)CC2)c(Cl)c1)c1ncn[nH]1 7.54%, O=C(COc1ccc(Cl)cc1[N+](=O)[O-])N1CCCCC1 2.91%, COc1ccc(SCCN2CCN(CC(C)C)CCC2=O)cc1 7.64%, Cc1cc(-n2cnc(-c3cn(C)nc3C)n2)no1 11.1%, CC(C)(C)C(=O)Nc1c(Br)c(C2CC2)nn1-c1ccccc1 6.88%, CCCCCCNS(=O)(=O)c1ccccc1Br 9.21%, Cc1nc(Cl)c(C#N)c2c1CCCC2 2.37%, COC(=O)c1c(C)oc(C)c1S(=O)(=O)NCc1ccc(Cl)cc1 6.03%, COc1ccc(Cl)cc1S(=O)(=O)N1CCC(O)(c2ccc(Cl)cc2)CC1 3.43%, O=C(NNC(=S)NC1CC2CCC1C2)c1ccc(Cl)cc1 (centres undefined) 7.4%, CCc1ccc[n+](-c2nc([O-])sc2C=O)c1 9.94%, CSc1nnc(SCc2nc3sc(C(=O)O)c(C)c3c(=O)[nH]2)s1 10.1%, CC1Cc2ccccc2N1CC(=O)Nc1ccc(S(N)(=O)=O)cc1 (centres undefined) 7.97%, CCOC(=O)CSc1nc(C)c(Oc2ccc(Cl)cc2Cl)c(=O)[nH]1 10.3%, Cc1c(C#N)c2ncn(CC#N)c(=O)c2n1-c1ccccc1 7.67%, CSc1nc(C)nc(C2CC2)c1C#N 1.66%, Oc1[nH]c2ccc(Br)cc2c1N=Nc1nn[nH]n1 12.3%, CC(C)c1nc(SCC(=O)NC(=O)NC(C)(C)C)n[nH]1 12.8%, C=CCn1c(=S)sc2c(=O)[nH]c(C)nc21 1.68%, COc1cccc(NC(=O)CS(=O)(=O)c2cn(CC(=O)N3CCOCC3)c3ccccc23)c1 2.47%, Nc1nc(Sc2ncccc2[N+](=O)[O-])n[nH]1 7.38%, COc1ccc(Nc2ncnc3sc(-c4ccccc4)cc23)c(OC)c1 4.94%, CCOC(=O)c1cnc(COc2ccccc2Cl)[nH]c1=O 3.67%, c1ccc(-c2cc(N3CCCCC3)c3ccccc3n2)cc1 16%, Cc1ccc2c(c1)nnc1nnc(SCC(=O)O)n12 5.33%, CC(C)=CCc1c(O)c(CC=C(C)C)c2occ(-c3ccc(O)cc3)c(=O)c2c1O 7.17%, Cc1cc(=O)[nH]c(S)c1C#N -0.28%, CCCc1ccc(C(=O)[C@@H]2[C@@H](C(C)=O)N3c4ccc(F)cc4C=C[C@@H]3[C@@]23C(=O)Nc2ccccc23)cc1 8.48%, CC1CC(C)(C)n2c(O)c(N=NC(N)=S)c3cccc1c32 (centres undefined) 30.2%, CCOC(=O)CC1C(=O)NCCN1c1nc2c(C)cccn2c(=O)c1/C=C1\SC(=S)N(C(C)CC)C1=O (centres undefined) 14%, CCCCN1Cc2c(nc3cc(-c4ccccc4)[nH]n3c2=O)C1=O -5.1%, Nc1ccccc1C(=O)NC1CCCCNC1=O (centres undefined) 3.81%, Cc1cc(C)c(NC(=O)CN2C(=O)NC(Cc3ccccc3)C2=O)c(C)c1 (centres undefined) 0.73%

inhibition, active:
CC/C(=N\NC(=S)NC(C)C)c1ccc(OC(F)F)cc1 52.2%, CN(Cc1ccccn1)Cc1nc(-c2ccc(Cl)cc2)no1 103%, O=C(CS(=O)(=O)c1cn(Cc2ccc(Cl)cc2)c2ccccc12)N1CCOCC1 45.4%, COC(=O)c1ccc(Oc2nc(NC(C)C)nc(SC)n2)cc1 44%, CCOc1cc(CO)ccc1OCC(=O)N1CCCCC1 52.6%, COc1ccc(CN(Cc2ccc(OC)cc2)C(=O)c2cccs2)cc1 45.5%
